Bioassay records: PubChem BioAssay, National Center for Advancing Translational Sciences (NCATS)
Tau filament bind – binds recombinant human tau filaments | recombinant tau filaments, thioflavin S fluorescence, 15 h; filaments grown with octadecylsulfate alongside compound | AID 596 | Potency, µM (doses to about 57.1 µM), for inactives: at the highest dose activity change, negative = inhibition | 71,000 compounds, 2% hits | P10636;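 also: potency is read from the fitted curve at half-maximal effect; % is scaled to controls: 0 for no effect and ±100 for the full control effect; actives lower thioflavin S fluorescence by blocking filaments or displacing dye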
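His-tagged recombinant human tau (exons 2, 3 and 10 included), 1 uM, was induced to fibrillize by 30 uM sodium octadecylsulfate with compound present. After 15 h at 37 C, thioflavine S fluorescence (ex 450, em 510 nm) was read.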
15-hLO inh – blocks human 15-lipoxygenase activity; purified 15hLO-1, xylenol orange hydroperoxide absorbance; Potency, µM (top dose mostly 57.1 µM), without a hit: at the highest dose activity change, negative = inhibition, hits mostly inhibitors; 74,000 compounds, 1.4% hits; AID 887; also: potency is read from the fitted curve at half-maximal effect; % is scaled to controls: 0 for no effect and ±100 for the full control effect; nearly all actives have a fitted effect of over 55% in size
Target sequence (P16050 whole entry, looked up): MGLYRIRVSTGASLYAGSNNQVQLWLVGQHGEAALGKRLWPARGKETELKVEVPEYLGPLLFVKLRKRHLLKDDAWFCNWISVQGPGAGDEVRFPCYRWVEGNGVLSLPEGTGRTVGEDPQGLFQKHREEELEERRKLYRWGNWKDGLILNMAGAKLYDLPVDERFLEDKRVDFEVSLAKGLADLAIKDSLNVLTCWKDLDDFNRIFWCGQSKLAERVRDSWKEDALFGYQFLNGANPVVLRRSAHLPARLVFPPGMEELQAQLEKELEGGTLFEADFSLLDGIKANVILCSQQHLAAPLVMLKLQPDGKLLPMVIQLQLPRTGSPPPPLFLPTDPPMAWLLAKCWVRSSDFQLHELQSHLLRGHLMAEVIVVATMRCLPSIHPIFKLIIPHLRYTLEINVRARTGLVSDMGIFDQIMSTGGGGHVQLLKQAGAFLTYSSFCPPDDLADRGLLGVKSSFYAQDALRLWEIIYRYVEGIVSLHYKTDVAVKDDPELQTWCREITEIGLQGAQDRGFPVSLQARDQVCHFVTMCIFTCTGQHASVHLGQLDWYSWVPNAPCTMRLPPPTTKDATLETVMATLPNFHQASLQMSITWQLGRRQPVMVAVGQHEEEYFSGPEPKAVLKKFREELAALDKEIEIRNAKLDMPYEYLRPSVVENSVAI
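Quantitative HTS in 25 mM Hepes pH 7.5 containing 0.01% Triton X-100: human 15hLO-1 at 40 nM, arachidonic acid at 50 uM, 6 min turnover. Product quantified via ferrous oxidation/xylenol orange, 573:405 nm absorbance ratio.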
DNA Pol III inh – inhibitors of bacterial DNA polymerase III holoenzyme | reconstituted DNA polymerase III holoenzyme replication, biochemical | Potency, µM (highest dose often 57.1 µM), inactives show at the highest dose activity change, negative = inhibition | 71,000 compounds, 0.25% hits | AID 603; also: potency is read from the fitted curve at half-maximal effect; % is scaled to controls: 0 for no effect and ±100 for the full control effect
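Reconstituted *E. coli* holoenzyme (0.35 nM Pol III, 1 nM beta, 154 nM SSB, 2 nM primase) was preincubated with compound for 15 min at RT. Synthesis on 1.4 nM ssM13Gori ran 35 min, then was stopped with PicoGreen/EDTA and read as dsDNA fluorescence.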
HBB splicing – alters splicing of the hemoglobin beta chain. HBB splicing reporter cell assay, activation; EGFP reporter with mutant IVS2-654 intron; response scale: normalised to 500 nM splice-correcting PNA. Potency, µM (series often up to 46.1 µM), for the others: at the top dose activation, actives largely listed as activators. 65,000 compounds, 0.06% hits. AID 925; also: potency is read from the fitted curve at half-maximal effect; 0% is about no effect
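HeLa cells stably expressing EGFP interrupted by mutant beta-globin intron 2 (IVS2-654), 500/well in 2% FCS. Treated with compound for 2 days at 37C. Splicing correction scored as total well GFP intensity (488 nm excitation, 500-520 nm emission); 500 nM antisense PNA served as control.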
Epigenetic mod – epigenetic modulators derepressing GFP locus in mouse cells. mouse C127i GFP locus derepression, cytometry, 30 h. Potency, µM (doses to about 46.1 µM), for the others: top-dose GFP derepression (activation). 68,000 compounds, 0.09% hits. AID 597; also: % of control where 0% means no effect
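Read-out is the number of GFP-positive cells, scored as fluorescent objects 20 to 120 um wide, reflecting derepression of a silenced CMV-GFP reporter in murine C127i cells after 30 h compound exposure at 37 C.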
UbGFP stabilizer – ubiquitin-GFP accumulation via proteasome inhibition; Ubiquitin-GFP reporter cells, proteasome inhibition, GFP fluorescence; response scale: untreated = 0%, 10 µM MG-132 = 100%; Potency, µM (series often up to 45.9 µM), inactives show at the top dose activation (GFP accumulation), usual class: activators; 67,000 tested, under 10 active; active = well fitted activation curve with a large enough effect, not every such curve was filed as active; inconclusive = small, poorly fitted or top-dose-only effect, or another doubt; inactive = no such curve, though single readings can be large or run the other way; also: potency is read from the fitted curve at half-maximal effect
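Proteasome blockade was scored as a rise in GFP-expressing U2OS cells carrying a ubiquitin(G76V)-GFP construct, imaged after 4 hr compound treatment at 37 °C across a 46 uM–2.9 nM series.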
Numbers without * were called inactive; ? = inconclusive; . = no result given; ! = not confirmed by another sample; [ ] = dose if it differs, or a comment. Sampled rows, rich in hits. Any-hit rate of the full collection: about 3.2%. Unless noted, calls follow the shape of the dose curve; as a rule, active = well fitted curve in the direction sought with a large enough effect; inconclusive = small, poorly fitted or top-dose-only effect, or another doubt; inactive = no such curve, though single readings can be large; an effect the other way counts as inactive or inconclusive.

SMILES | Tau filament bind | 15-hLO inh | DNA Pol III inh | HBB splicing | Epigenetic mod | UbGFP stabilizer
COc1ccc(CN2C(=O)c3cccnc3C2Nc2cc(Cl)ccc2OC)cc1 (stereo unspecified) | -4.7% | 15.8µM* | -1.8% | -0.3% | 2.6% | 15.0%
COc1ccc2sc(NC(=O)CC(C)C)nc2c1 | 20.1% | 3.98µM* | 5.4% | -4.8% | -2.5% | 6.9%
O=C1c2ccccc2C(Nc2ccc3c(c2)OCO3)N1Cc1ccc2c(c1)OCO2 (stereo unspecified) | 10µM* | -29.6% | -7.4% | -0.6% | . | -2.9%
Nc1cc(N)c(OCC(F)(F)F)cc1OCC(F)(F)F | 15.8µM* | ? | -11.5% | -1.3%[57.5 µM] | 2.1% | -4.3%
CCCc1ccc(Oc2cn[nH]c2-c2ccc(O)cc2O)cc1 | 0.794µM* | 3.16µM* | -10.4%[11.4 µM] | -1.3%[0.0738 µM] | 0.0% | 1.2%[9.17 µM]
CC(=O)O[C@@H]1CC[C@]2(C)[C@H]3CC[C@]4(C)[C@H](C[C@H]5CCCC[C@@]54C(C)=O)[C@@H]3CC(=O)[C@@]2(O)C1 | 17.1% | . | 0.0% | . | -4.7%[9.22 µM] | -3.6%
O=C(Nc1ccccc1)c1ccc2nc(-c3ccco3)c(-c3ccco3)nc2c1 | 0.631µM* | 6.31µM* | -10.0% | 0.3% | 0.0% | 5.0%
Oc1cc(O)c2c(c1)O[C@H](c1ccc(O)c(O)c1)[C@@H](O)C2 | ? | -7.3%[25.6 µM] | -5.8% | . | -0.1%[9.22 µM] | 2.6%
CCCNC(=O)c1cc(-c2ccco2)on1 | 1.6% | -1.3% | 1.7% | -1.0% | 19.1% | -10.2%
C[C@@H]1CC2(OC(O)[C@]3(C)O[C@H]23)O[C@H]2C[C@@]3(C)[C@@H]4CC[C@H]5C(C)(C)C(O[C@@H]6OC[C@@H](O)[C@H](O)[C@H]6O)CC[C@@]56C[C@@]46CC[C@]3(C)[C@@H]12 (stereo partly specified) | 83.6% | -14.4% | -8.7% | -0.8% | . | .
C=C(C)CN(CC#N)CC(=C)C | 14.2%[11.4 µM] | 6.2%[11.4 µM] | -3.4%[11.4 µM] | 1.3%[9.22 µM] | -2.3%[9.22 µM] | -6.5%[9.17 µM]
Cc1cccc(Nc2ncc3c(n2)CC(c2ccco2)CC3=O)c1 (stereo unspecified) | 27.6% | -4.4% | 0.1% | 1.1%[1.84 µM] | 0.0% | 13.6%
Cc1nc(NCc2ccccc2)c2nc(-c3ccccc3)n(CCN(C)C)c2n1 | 20.2% | ? | -3.4% | -1.2% | . | -0.4%
COc1ccc2nc(/N=C\N(C)C)sc2c1 | -13.3% | -19.2% | -2.4% | -3.7% | 0.0% | -14.3%
N[C@@H](CCCCO)C(=O)O | 0.5%[11.4 µM] | 0.6%[11.4 µM] | -9.1%[11.4 µM] | 1.2%[9.22 µM] | -1.1%[9.22 µM] | -11.9%[9.17 µM]
O=C1C(Cl)=C(N2CCOCC2)C(=O)N1c1cccc(Cl)c1 | 10.0%[11.4 µM] | 3.98µM* | -1.1%[11.4 µM] | 0.0%[0.0738 µM] | 0.4% | -1.6%[9.17 µM]
O=C(NCc1ccco1)c1cccc(NC(=O)c2ccccc2)c1 | -3.6% | 2.5% | 4.3% | -0.2% | 2.7% | -7.5%
COc1ccccc1NC(=O)c1sc2nc(-c3ccco3)ccc2c1N | 7.3% | -1.5% | -0.4% | -0.5% | 5.4% | 6.5%
Cc1cncn1CCc1nc2c3ccccc3nc(=S)n2[nH]1 | -35.7% | 0.3% | -1.1% | -1.4% | 1.4% | 4.0%
COc1cc(NC(=O)c2ccccc2)cc(OC)c1 | 10µM* | -4.3% | -8.2% | -0.9% | -2.6% | -4.0%
C[C@@H]1NCC[C@H](CC(=O)O)[C@H]1CC(=O)O | -1.0%[11.4 µM] | 4.8%[11.4 µM] | -4.0%[11.4 µM] | 0.2%[9.22 µM] | -2.2%[9.22 µM] | 0.4%[9.17 µM]
CCOc1ccc(NCc2nnc(SCC(=O)Nc3cc(C)on3)n2-c2ccccc2OC)cc1 | -13.6% | -5.8% | 1.2% | -2.7% | 5.2% | 2.2%
CCOc1ccc2nc(NC(=O)c3ccoc3C)sc2c1 | 133.5%[11.4 µM] | 3.98µM* | -4.8%[11.4 µM] | -0.9%[0.0738 µM] | 1.5% | 16.5%[9.17 µM]
Nc1nc(-c2c[nH]c3ccccc23)cs1 | 25.1µM* | ? | -13.1% | -1.7% | -1.2% | -1.7%
Nc1c(C(=O)Nc2ccccc2)sc2nc(-c3ccco3)ccc12 | 2µM* | ? | -6.9% | 0.7%[1.84 µM] | 4.0% | 7.9%
